This is a sample that favours compounds with a hit; in the whole collection about 2.7% have one here.
TrxR1 inh: qHTS Assay for Inhibitors of Mammalian Selenoprotein Thioredoxin Reductase 1 (TrxR1): qHTS; Potency, µM (highest dose often 114 µM), most hits filed as inhibitors; recombinant rTrxR1, NADPH fluorescence consumption, selenite substrate; 1% of 390,000 active; AID 588453, 2011; Thioredoxin reductase 1, cytoplasmic (Rattus norvegicus), O89049; note: nearly all actives have a fitted effect of over 65% in size
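Rat TrxR1 (90 nM in the dispensed reagent) was pre-reduced with 400 uM NADPH for 5 min at room temperature, then incubated with compound for 15 min. After 400 uM selenite was added, NADPH fluorescence (Ex 340/Em 450 nm) was followed for 8 min.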
TrxR1 substrate: qHTS Assay for Substrates of Mammalian Selenoprotein Thioredoxin Reductase 1 (TrxR1): qHTS; Potency, µM (series often up to 114 µM); 0.01% of 390,000 active; purified TrxR1 substrate turnover, NADPH consumption readout; AID 588456, 2011; Thioredoxin reductase 1, cytoplasmic (Rattus norvegicus), O89049; note: nearly all actives have a fitted effect of over 50% in size
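Rat TrxR1, dispensed at 90 nM, was prereduced with 400 uM NADPH (final) for 5 min at ~22 deg C, then incubated with compound 15 min before 400 uM selenite. A first-read NADPH fluorescence drop versus no-compound background flagged substrates.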
HEK293 tox: qHTS of GLP-1 Receptor Inverse Agonists: Cytotox Screen. 0.13% of 410,000 active. HEK293 cAMP-luciferase reporter cells, luminescence, 24 h. Potency, µM (series often up to 38.3 µM), most hits filed as inhibitors;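 note: loss of luciferase light is scored as toxicity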
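Luminescence readout: signal drop marks cytotoxicity. Plated cells grew 12 h at 37 °C, 5% CO2, received 23 nL compound for 24 h, then got luciferase reagent, read after 12 min at RT.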
mIDH1 inhibitor: qHTS for Inhibitors of mutant isocitrate dehydrogenase 1 (IDH1): qHTS. IDH1-R132H enzyme, NADPH consumption, diaphorase/resazurin fluorescence. 0.093% of 390,000 active. Potency, µM (titrated, usually from 76.6 µM), hits mostly inhibitors; note: nearly all actives have a fitted effect of over 65% in size
Target sequence (O75874 whole entry R132H, stated change not applied): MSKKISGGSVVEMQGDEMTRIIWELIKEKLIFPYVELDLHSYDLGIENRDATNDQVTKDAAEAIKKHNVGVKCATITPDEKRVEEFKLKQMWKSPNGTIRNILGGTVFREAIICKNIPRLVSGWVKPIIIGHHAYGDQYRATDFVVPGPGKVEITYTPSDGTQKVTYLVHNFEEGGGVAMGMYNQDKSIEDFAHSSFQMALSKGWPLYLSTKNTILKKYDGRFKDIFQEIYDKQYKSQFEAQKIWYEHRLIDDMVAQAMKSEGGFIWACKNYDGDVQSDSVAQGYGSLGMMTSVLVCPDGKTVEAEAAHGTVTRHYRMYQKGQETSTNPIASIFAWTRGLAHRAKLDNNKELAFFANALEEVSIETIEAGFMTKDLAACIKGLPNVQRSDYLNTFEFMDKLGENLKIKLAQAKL
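IDH1-R132H (0.5 ug/mL dispensed) in pH 7.5 Tris buffer was preincubated 30 min with compound, then given a substrate mix of 0.016 mM NADPH and 2 mM alpha-KG for 80 min at room temperature; remaining NADPH was read by diaphorase/resazurin fluorescence.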
GLP1R ag: qHTS of GLP-1 Receptor Agonists; Potency, µM (top dose mostly 45.6 µM), hits mostly activators; AID 624172, 2012; 0.007% of 380,000 active; HEK293 GLP-1R CRE-luciferase, luminescence, 4-6 h; cells express a hypersensitive GLP-1R form; Glucagon-like peptide 1 receptor (Homo sapiens), P43220
GLP1R inv ag: qHTS of GLP-1 Receptor Inverse Agonists (Inhibition Mode); Potency, µM (highest dose often 38.3 µM), hits mostly inhibitors; HEK293 GLP-1R CRE-luciferase, luminescence, 24 h; GLP-1R form is constitutively active; 1.6% of 410,000 active; Glucagon-like peptide 1 receptor (Homo sapiens), P43220; note: nearly all actives have a fitted effect of over 55% in size
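Seeding at 200 cells/uL, 12 h culture, 24 hr compound treatment, then luciferase reagent and a luminescence read; cells are HEK293 stably expressing a constitutively active GLP-1R plus cAMP-responsive luciferase.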
Large screens that a line does not name were inactive. Calls come from the whole dose curve; as a rule, active = well fitted curve in the direction sought with a large enough effect; inconclusive = small, poorly fitted or top-dose-only effect, or another doubt; inactive = no such curve, though single readings can be large; an effect the other way counts as inactive or inconclusive.

COc1ccc(OC)c(/C=C(/C#N)c2nc(-c3ccc(-c4ccccc4)cc3)cs2)c1	none (no result: GLP1R ag)
O=c1cc(-c2ccc(F)cc2)nc(SCc2nc(-c3ccccc3Cl)no2)[nH]1	none (no result: GLP1R ag)
O[C@@](CCN1CCCC1)(c1ccccc1)C1CCCCC1	none (no result: TrxR1 inh, TrxR1 substrate, HEK293 tox, mIDH1 inhibitor, GLP1R inv ag)
CCOC(=O)C1=C(CNCc2ccc(C)cc2)NC(=O)NC1c1ccc(OC)cc1 (stereo unspecified)	HEK293 tox inconclusive, GLP1R inv ag 12.6µM
COC(=O)C1=C(C)NC(C)=C(C(=O)OC(C)(C)CN(C)CCC(c2ccccc2)c2ccccc2)C1c1cccc([N+](=O)[O-])c1 (stereo unspecified)	none (no result: HEK293 tox, mIDH1 inhibitor, GLP1R inv ag)
O=C(COc1ccccc1C(=O)Nc1ccccc1)Nc1ccc2ccccc2c1	none (no result: HEK293 tox, mIDH1 inhibitor, GLP1R ag, GLP1R inv ag)
Cc1cccc(CS(=O)(=O)c2ncc(Cl)c(C(=O)NCc3ccccc3)n2)c1	TrxR1 inh 6.3µM, HEK293 tox inconclusive, GLP1R inv ag inconclusive
Cc1cccc(-n2c(SCc3ccc([N+](=O)[O-])cc3)nnc2-c2c[nH]c3ccccc23)c1	GLP1R inv ag 3.2µM
CN(C(=O)CSc1nc2ccc(NC(=O)COc3ccc(F)cc3)cc2s1)c1ccccc1	HEK293 tox inconclusive, GLP1R inv ag 11.2µM (no result: mIDH1 inhibitor, GLP1R ag)
CC(C)CN(CC(C)C)C(=O)Nc1ccccc1F	GLP1R inv ag 8.9µM
Cc1ccccc1NCC(=O)N/N=C/c1c(C)c(C(=O)c2ccc(Cl)cc2)n2ccccc12	none
COc1ccc(C(C(=O)NC2CCCCC2)N(C(=O)CCl)c2ccc(OC)cc2)cc1 (stereo unspecified)	GLP1R inv ag inconclusive
Cc1ccc(-c2[nH]ncc2/C=C(\C#N)C(=O)NC2CCCCC2)cc1	GLP1R inv ag 7.94µM
O=C(CCS(=O)(=O)c1ccccc1)N1CCN(c2cccc(C(F)(F)F)c2)CC1	TrxR1 inh 79µM, GLP1R inv ag inconclusive
O=c1[nH]nc(-c2ccc([N+](=O)[O-])o2)c(=O)[nH]1	TrxR1 inh 13µM
O=C(Nc1cc(Cl)cc(Cl)c1)C(c1ccccc1)N1CCCCC1 (stereo unspecified)	GLP1R inv ag 2.2µM
COc1cc(CN2CCN(S(=O)(=O)c3ccc(NC(C)=O)cc3)CC2)cc(OC)c1O	TrxR1 inh 13µM
CCC(C)(C)n1nnnc1C(c1cc2cccc(C)c2[nH]c1=O)N1CCCC1 (stereo unspecified)	TrxR1 inh inconclusive
C(=C\c1ccco1)/C=N/n1cnnc1	TrxR1 inh 22.4µM
O=C(O)c1ccc2c(c1)C(=O)N(CCc1c[nH]c3ccccc13)C2=O	none
COC(=O)c1c(-c2ccc(F)cc2)csc1NC(=O)C1CCCO1 (stereo unspecified)	none
O=[N+]([O-])c1cc(S(=O)(=O)C(F)(F)F)ccc1N1CCN(c2ccccc2)CC1	GLP1R ag inconclusive, GLP1R inv ag 5.01µM
CC(NCCCOc1cccc2ccccc12)c1ccccc1 (stereo unspecified)	HEK293 tox inconclusive, GLP1R inv ag 8.91µM
CCC1=NN(C(=O)c2ccc(Br)cc2)C(O)(c2ccccc2)C1 (stereo unspecified)	HEK293 tox inconclusive, GLP1R inv ag 0.562µM
Cc1ccc(CSc2cn(CC(=O)N3CCCCC3)c3ccccc23)cc1	GLP1R inv ag 10µM (no result: GLP1R ag)
Nc1ncnc2c1nc(Sc1ccc(Cl)cc1)n2[C@H]1OC2COP(=O)(O)O[C@H]2[C@@H]1O (stereo partly specified)	none (no result: HEK293 tox, mIDH1 inhibitor, GLP1R ag, GLP1R inv ag)
CN1C(=S)N(c2cccnc2)C(=O)/C1=C\c1ccc(N(C)C)cc1	HEK293 tox 10µM, GLP1R inv ag inconclusive
CCc1c(C#N)c(SCCC(=O)Nc2ccc(OC)cc2)nc2c1C(=O)CC(C)(C)C2	GLP1R inv ag inconclusive
COc1cc(/C=C2\C(=O)ON=C2c2ccccc2)cc(Br)c1O	TrxR1 inh 11µM
CC1=C(C(=O)Nc2cccnc2)C(c2ccccc2)n2nc(SCc3ccccc3)nc2N1 (stereo unspecified)	none
CCCCOC(=O)c1ccc(NC(=O)/C(C#N)=C/c2ccc(-c3ccccc3)o2)cc1	none (no result: GLP1R ag)
CCOC(=O)c1[nH]c2c(c1Cc1ccccc1C)C(=O)CC(c1ccccc1)C2 (stereo unspecified)	GLP1R inv ag inconclusive (no result: GLP1R ag)
COc1cccc(OCC(=O)NC2CC(=O)N(c3cccc(OC)c3)C2)c1 (stereo unspecified)	none (no result: GLP1R ag)
O=C(O)c1cccc(N2C(=O)c3ccc4c5c(ccc(c35)C2=O)C(=O)N(c2cccc(C(=O)O)c2)C4=O)c1	none
CCOc1ccc(CNCc2ccccc2Cl)cc1	none
CCCCCOC(=O)c1ccc(NC(=O)c2cccc(NC(=O)c3ccccc3C(=O)O)c2)cc1	GLP1R inv ag 7.08µM
COc1cc(/C=C2\C=Cc3ccccc32)ccc1N(C)C	none (no result: HEK293 tox, mIDH1 inhibitor, GLP1R ag, GLP1R inv ag)
[O-][N+](=NC1C=Cc2ccccc21)C1C=Cc2ccccc21 (stereo unspecified)	none (no result: HEK293 tox, mIDH1 inhibitor, GLP1R ag, GLP1R inv ag)
ClN=C1C=CC=CC1=NCl	none (no result: TrxR1 inh, TrxR1 substrate, mIDH1 inhibitor)
COc1ccc(Br)cc1CNC(=O)CCCc1cn(C)c2ccccc12	GLP1R inv ag 22.4µM
NC(=O)/C(=N\OC(=O)c1ccco1)c1nc(-c2ccc(Br)cc2)cs1	TrxR1 inh 7.1µM
CCN(CC)CCCNc1oc(-c2ccc(OC)c(OC)c2)nc1C#N	TrxR1 inh inconclusive, GLP1R inv ag inconclusive
CCCCOc1ccc(CC(=O)N(C)OC)cc1	none (no result: HEK293 tox, mIDH1 inhibitor, GLP1R ag, GLP1R inv ag)
COc1ccc(-c2nnc3ccc(SC(C)C)nn23)cc1OC	none (no result: HEK293 tox, mIDH1 inhibitor, GLP1R ag, GLP1R inv ag)
CCOC(=O)NC1(NCc2ccccc2)Oc2ccccc2O1	TrxR1 inh 32µM
COc1ccc(C2=Nc3ccccc3N(CC(=O)Nc3cccc(C(C)=O)c3)C(=O)C2)cc1	none (no result: GLP1R ag)
CCN1C(=O)CC(Sc2ccccc2C(=O)O)C1=O (stereo unspecified)	none
Nc1ccc2oc(Cc3ccc(Cl)cc3)nc2c1	TrxR1 inh 50µM (no result: mIDH1 inhibitor, GLP1R ag)
COCC(=O)N1C[C@H](C)[C@H](OC)CN(C)C(=O)c2cc(NC(=O)Nc3cccc(F)c3)ccc2OC[C@@H]1C	none (no result: TrxR1 inh, TrxR1 substrate, mIDH1 inhibitor, GLP1R ag)
